Measurements from article PMC4552634, “A New Set of Chemical Starting Points with Plasmodium falciparum Transmission-Blocking Potential for Antimalarial Drug Discovery” (PLoS ONE, 2015).
The whole screen tested about 13,000 compounds, of which about 3,200 (25%) showed an effect of 50% or more. This is one part of the list.

These compounds were tested on P. falciparum stage V gametocytes. Settings: 48 h, 5 µM; inhibitor.
Design: BacTiter-Glo ATP luminescence viability of purified stage V gametocytes in 384-well plates, per cent inhibition versus DMSO

SMILES | % Inhibition
Cc1noc(C)c1-c1cccc(CNCc2ccc(-c3ccc(-c4nc5cc(C(F)(F)F)ccc5[nH]4)cc3)cc2)c1.O=C(O)C(F)(F)F [TCMDC-133058] | 15.98%
CCCOc1ccc(-c2nonc2NC(=O)c2cccc(OC)c2)cc1OCCC [TCMDC-124765] | 56.26%
CCCC(C)NC(=O)[C@H](CC1CCCCC1)NC(=O)c1ccc(O)c(-c2ccc(OC)cc2)c1 (stereo partly drawn) [TCMDC-140801] | 27.46%
COc1ccc(CNC2CCN(C)CC2)cc1-c1ccc(S(=O)(=O)NC2CCC2)c(F)c1 [TCMDC-132263] | 28.54%
O=C(Nc1ccc(-c2nc3ccccc3[nH]2)cc1)c1ccc(-c2cccc([N+](=O)[O-])c2)o1 [TCMDC-125805] | -5.454%
CCN(C(=O)CSc1cc(C)c2cc(C)cc(C)c2n1)C1CCS(=O)(=O)C1 (stereo not drawn) [TCMDC-123568] | -6.938%
NC(=O)c1cccc(C(=O)Nc2cccc(-c3ccc(-c4nc5ccccc5[nH]4)s3)c2)c1 [TCMDC-132195] | 9.45%
Cc1ccccc1Cn1c(CN2CCC(C(=O)NC3CC3)CC2)cc2ccccc21 [TCMDC-134259] | 50.21%
Cn1cncc1-c1ccc2c(-c3ccsc3)cnc(N)c2c1 [TCMDC-135368] | 3.201%
COc1ccc2nccc([C@@H](O)CN3CCC(NC(=O)/C=C/c4ccc5[nH]c(=O)ccc5c4)CC3)c2c1 [TCMDC-141032] | -20.87%
N#Cc1ccc(NC(=O)N2CCCN(CCCCCNC(=O)/C=C/c3ccc(Cl)c(Cl)c3)CC2)cc1 [TCMDC-135746] | -26.45%
CCn1c(-c2nonc2N)nc2cnc(Oc3cccc(NC(=O)c4ccc(OCCN5CCCC5)cc4)c3)cc21 [TCMDC-135776] | 8.365%
COc1ccc(-c2cnc3ccc(NCc4ccc(F)cc4)nn23)cc1OC [TCMDC-136675] | 53.19%
CC[C@H](C)CNC(=O)c1ccc(-c2cccc(CN3CCC(N4CCCC4)CC3)c2)nc1 [TCMDC-134222] | 28.35%
CCOc1ccc(Br)cc1/C=C/C(=O)Nc1ccc2c(c1)CN(C)CCC2 [TCMDC-133944] | 3.1%
CCc1cc(N2CCN(c3ccccc3F)CC2)nc(SCc2ccc(C(=O)NC3CC3)o2)n1 [TCMDC-124808] | 29.7%
CCN(CCCN1CCCCC1)c1cc(C)nc(Nc2ccc(C(C)C)cc2)n1 [TCMDC-132454] | -8.614%
Cc1cc(N[C@@H](Cc2ccccc2)C(=O)NCc2cccs2)nc(NCCc2ccccn2)n1 [TCMDC-134747] | 121.6%
CN(C)CCOc1ccc(-c2cc(-c3ccc(Cl)c(O)c3)c(-c3ccnc(N)n3)o2)cc1 [TCMDC-141332] | 28.72%
Cc1cccc2nc(-c3cccc(-c4cccc(CNCC5CCCO5)c4)c3)[nH]c12.O=C(O)C(F)(F)F (stereo not drawn) [TCMDC-133104] | 76.66%
